# Measured values: PubChem BioAssay (Tox21)
# Inconclusive results are not listed. Entries that show only a call come without a potency. Active and inactive are the calls of the source. Calls follow the shape of the dose curve; as a rule, active = well fitted cell-killing curve with a large enough effect in the repeat runs; inconclusive = weak or mixed curves, or effect the other way; inactive = flat fitted curve, though single readings scatter.
# Assay: qHTS RealTime-Glo MT Cell Viability Assay in HepG2 cells - 0 hour (AID 1224889); also: nearly all actives have a fitted effect of over 50% in size
# Details: RealTime-Glo luminescence; series mostly up to 76.8 µM
# Text: U.S. Tox21 Program National Center for Advancing Translational Sciences [NCATS] NIH Chemical Genomics Center [NCGC] U.S. Environmental Protection Agency [EPA] National Institutes of Environmental Health Sciences [NIEHS] National Toxicology Program [NTP] U.S. Food and Drug Administration [FDA] Tox21 Assay Overview: Measure of cell viability is critical in the cell-base assay. Analysis of cell viability is necessary for the characterization of cell responses to cytotoxic drugs and environmental stress. A RealTime-Glo MT Cell Viability Assay to monitor cell viability in real time of continues cell culture during 40 hours of compound treatment was used to screen Tox21 10K library compounds in HepG2 cells. The RealTime-Glo MT Cell Viability Assay is a nonlytic, homogeneous, bioluminescent method to measure cell viability in real time using a simple, plate-based method. The assay involves adding NanoLuc luciferase and a cell-permeant prosubstrate to cells in culture. Viable cells reduce the proprietary prosubstrate to generate a substrate for NanoLuc luciferase. This substrate diffuses from cells into the surrounding culture medium, where it is rapidly used by the NanoLuc Enzyme to produce a luminescent signal. The signal correlates with the number of viable cells, making the assay well suited for cytotoxicity studies.
# Tox21 Assay Protocol Summary: The mixture of HepG2 cell suspension and reagents were dispensed at 600cells/6 ul/well in 1536-well tissue culture treated black solid bottom plates using a Multidrop dispenser. After the assay plates were incubated at a 37 C/5% CO2 incubator for 5 hours, 23 nL of compounds dissolved in DMSO, positive and negative controls was transferred to the assay plate by a pintool work station. The plates were incubated at 37 C for 40 hours. The luminescence intensity were measured at 0h, 8h, 16h, 24h, 32h and 40h time points using ViewLux plate reader during compound treatment.
row,Compound,Potency
1,CC(C)NCC(O)COc1cccc2ccccc12 (stereo not given),inactive
2,NCCc1ccc(O)c(O)c1,inactive
3,CC#C[C@]1(O)CC[C@H]2[C@@H]3CCC4=CC(=O)CCC4=C3[C@@H](c3ccc(N(C)C)cc3)C[C@@]21C,inactive
4,O=C1CCCCC1,inactive
5,O=[N+]([O-])c1cc(N(CCO)CCO)ccc1NCCO,inactive
6,NC(=O)NNc1ccccc1,inactive
7,c1ccc2[nH]cnc2c1,inactive
8,C=C1C2CCC(C2)C1(C)C (stereo not given),inactive
9,CC(C)Cc1ccccc1,inactive
10,O=C(c1cc(O)c(O)c(O)c1)c1ccc(O)c(O)c1O,inactive
11,Oc1ccc(OCc2ccccc2)cc1,inactive
12,CCc1ccc(O)cc1,inactive
13,CC1(C)CC(N=C=O)CC(C)(CN=C=O)C1 (stereo not given),inactive
14,OC[C@@H](O)[C@@H](O)[C@H](O)[C@@H](O)CO,inactive
15,CCCCCC/C=C/CCCCCCCC(=O)O,inactive
16,CCOC(=O)[C@H](CCc1ccccc1)N[C@@H](C)C(=O)N1Cc2ccccc2C[C@H]1C(=O)O,inactive
17,Cc1cc(O)cc(C)c1Cl,inactive
18,CCCCC/C=C\C/C=C\CCCCCCCC(=O)OC,inactive
19,OCCOCCOCCOCCO,inactive
20,CCCCCCCCCCC=CC1CC(=O)OC1=O (stereo not given),inactive

row,Compound,Potency
1,CCCCC(CC)COC(=O)CCCCCCCC(=O)OCC(CC)CCCC (stereo not given),inactive
2,COCC(=O)O,inactive
3,O=[N+]([O-])C(CO)(CO)CO,inactive
4,C=C1CC[C@H](O)CC1=C/C=C1\CCC[C@]2(C)[C@@H]([C@H](C)/C=C/[C@H](C)C(C)C)CC[C@@H]12,inactive
5,CN(CCOc1ccc(CC2SC(=O)NC2=O)cc1)c1ccccn1 (stereo not given),inactive
6,CC1COc2ccccc2N1C(=O)C(Cl)Cl (stereo not given),inactive
7,O=C1N=C(O)CN1/N=C/c1ccc(-c2ccc([N+](=O)[O-])cc2)o1,inactive
8,Clc1cc(Cl)c(Cl)cc1Cl,inactive
9,CC1CC(OC(=O)c2ccccc2O)CC(C)(C)C1 (stereo not given),inactive
10,CN(C)c1cccc(O)c1,inactive
11,CCCCCCCCC,inactive
12,O=[N+]([O-])c1cccc(Cl)c1,inactive
13,CCCCOCCO,inactive
14,OCC1CCCO1 (stereo not given),inactive
15,OCC#CCO,inactive
16,CCCCC(CC)C(=O)OCCOCCOCCOC(=O)C(CC)CCCC (stereo not given),inactive
17,Cc1cc(Cc2ccc(N)c(C)c2)ccc1N,inactive
18,Cc1cc(=O)[nH]c(C(C)C)n1,inactive
19,ClC1=C(Cl)C(Cl)(Cl)C(Cl)=C1Cl,inactive
20,CCCCNC(N)=O,inactive
